From PubChem BioAssay (NCI)
About 83,000 compounds went through this panel and 20% of them were active in at least one assay; those are over-represented in the sample as a whole.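 Cells were grown in 96-well plates and exposed to the test compound at a single concentration for 48 hours; results are reported as percent growth, with values below 10 considered active.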 Values without a mark were called inactive. The source made the active and inactive calls.

Experiments:
Experiment in all cases: NCI-60 one-dose screen, 48 h (100 = growth as untreated, 0 = no growth, -100 = all killed)
Conditions in all cases: 10 µM unless noted
DU-145 prostate = tested on: DU-145 prostate
K-562 leukemia = tested on: K-562 leukemia
MALME-3M melanoma = tested on: MALME-3M melanoma
MDA-MB-231 breast = tested on: MDA-MB-231 breast
RXF 393 renal = tested on: RXF 393 renal
SF-268 CNS = tested on: SF-268 CNS
SF-295 CNS = tested on: SF-295 CNS
SF-539 CNS = tested on: SF-539 CNS
UACC-257 melanoma = tested on: UACC-257 melanoma
M14 melanoma = tested on: M14 melanoma

Row | SMILES | growth (DU-145 prostate) | growth (K-562 leukemia) | growth (MALME-3M melanoma) | growth (MDA-MB-231 breast) | growth (RXF 393 renal) | growth (SF-268 CNS) | growth (SF-295 CNS) | growth (SF-539 CNS) | growth (UACC-257 melanoma) | growth (M14 melanoma)
1 | Cn1cc(-c2cc(N)n3nc(-c4cn(C)c5ccc(Cl)cc45)cc3n2)c2ccccc21 | 111% | 108% | 104% | 107% | 115% | 107% | 97.2% | 105% | 102% | –
2 | COc1cc2c(c(OC)c1OC)C(=O)CC(c1cccc(NC(=O)c3cccc([N+](=O)[O-])c3)c1)O2 (stereo not given) | 26.9% | 25.7% | 33.5% | 24.2% | 43.6% | 38.4% | 44.6% | 48.7% | 44.1% | –
3 | COc1cccc(/C=C/c2nc3ccccc3c(=O)n2CC(=O)Nc2ccc(Cl)cc2)c1 | 68.9% | 84.6% | 67.3% | 27.9% | 83.5% | 82.3% | 61.2% | 52.7% | 92.3% | –
4 | Cc1ccccc1[C@H]1C(C(=O)c2ccc(Cl)cc2)C2(N[C@@H]1c1ccccc1)C(=O)Nc1ccccc12 (stereo not given in full) | -34.4% (active) | -21% (active) | -64.7% (active) | -60.4% (active) | -66% (active) | -12.5% (active) | -19% (active) | -69.5% (active) | -16.4% (active) | –
5 | CCCCCCCCc1ccc(C(=O)Nc2ccc(C)cc2C(=O)O)cc1C | 105% | 71.2% | 96.5% | 98.1% | 109% | 99.9% | 73.6% | 99.1% | 95% | –
6 | Clc1ccc(-c2ccc(OCCCN3CCN(c4ccncc4)CC3)cc2)cc1 | 69.1% | -45.6% (active) | 84.2% | 33.1% | 15.3% | 75.9% | 40.6% | 30% | 90.2% | –
7 | CCN1C(=O)/C(=N\N=C(/C)c2ccc3c(c2)Nc2ccccc2S3)c2cc(Cl)ccc21 | 71.8% | 38.2% | 35.9% | 66.8% | 65.9% | 43.8% | 43.2% | 73.3% | 25.7% | –
8 | O=C(N=Nc1c(O)[nH]c2ccc(Cl)cc12)c1ccc2nc(-c3ccccc3)[nH]c2c1 | 10.9% | 29.3% | 8.71% (active) | -33.1% (active) | 59.1% | 21.8% | 63.6% | 34% | 109% | –
9 | CC1(C)CC[C@]2(C(=O)O)CC[C@]3(C)C(=CCC4[C@@]5(C)C[C@@H](O)[C@@H]6OC(c7ccccc7F)OC[C@@]6(C)C5CC[C@]43C)C2C1 (stereo not given in full) | 20% | 12.8% | 28.6% | 20.5% | -14.5% (active) | 14.3% | -0.465% (active) | 5.14% (active) | 24.2% | –
10 | COc1ccc(-c2c(Nn3cnnn3)no[n+]2[O-])cc1 | 63.1% | 30.2% | 62.2% | 38.8% | 42.5% | 66.3% | 51.6% | 56.3% | 71.8% | –
11 | Cn1cc(-c2nc(N)nnc2-c2c[nH]c3ccc(F)cc23)c2cc(Br)cnc21 | 10.1% | 5.23% (active) | 21.6% | 5.57% (active) | -4.53% (active) | 4.51% (active) | 9.21% (active) | -11.5% (active) | 29.8% | –
12 | C=C1CC[C@@H]2[C@]3(C)COC(c4cn[nH]c4-c4cccc(Cl)c4)O[C@@H]3CC[C@@]2(C)[C@@H]1C/C=C1/C(=O)OCC1O (stereo not given in full) | 25.5% | 5% (active) | -50.7% (active) | -52.7% (active) | -91% (active) | 34.3% | -32.8% (active) | -89.8% (active) | -33.1% (active) | -73.4% (active)
13 | O=c1onc(-c2cc3ccccc3nc2Cl)n1-c1cccc2ccccc12 | 80.7% | 17.6% | 55.3% | 29.7% | 43.5% | 73.8% | 15.5% | 52.6% | 70.7% | –
14 | COc1ccc(CCC2c3c(cc4c(c3OC)OCO4)CCN2C)cc1 (stereo not given) | 5.2% (active) | 3.01% (active) | -98.4% (active) | -80.8% (active) | -35% (active) | 10.2% | -65.2% (active) | -99.9% (active) | -65.7% (active) | –
15 | O=C(Cn1c(/C=C/c2ccccc2)nc2ccccc2c1=O)Nc1ccc(Cl)cc1 | 71.3% | 85.2% | 59.1% | 4.32% (active) | -8.9% (active) | 75.2% | 59.1% | 58.7% | 83.6% | –
16 | CCCSc1nc(Nc2ccc(S(N)(=O)=O)cc2)c(C#N)c(-c2ccc(Cl)cc2)n1 | 58.7% | 7.3% (active) | -4.55% (active) | -55.6% (active) | -43.4% (active) | 66% | 1.43% (active) | -4.39% (active) | 54.8% | –
17 | N/C(=N\c1nc2ccccc2s1)NC(=O)Nc1ccc(Cl)cc1Cl | -74.2% (active) | 9.51% (active) | -75.2% (active) | -83.4% (active) | -84% (active) | -2.76% (active) | -98.5% (active) | -78.2% (active) | 18.8% | -53.6% (active)
18 | Cc1ccc(-c2nc(C#N)c(S(=O)(=O)N3CCN(S(=O)(=O)c4ccc(Cl)cc4)CC3)o2)cc1 | 97.4% | 56.9% | 79.1% | 90.9% | 56.6% | 75.8% | 110% | 70.5% | 89.5% | –
19 | COc1cc(-c2nc3ccc(C)cc3[nH]2)ccc1OCc1nnc(-c2ccc(Br)cc2)o1 | 58.3% | 3.01% (active) | 45% | 12.9% | 25.2% | 54.8% | -54.1% (active) | -82.7% (active) | -15.4% (active) | –
20 | COCOc1cc2c(=O)c(C)c(C(=O)N[C@@H](Cc3ccccc3)C(O)C(=O)NCc3ccccc3)oc2cc1OC (stereo not given in full) | 57.3% | 40.6% | -27.7% (active) | 25.6% | -17.2% (active) | 1.19% (active) | 83.5% | -79.7% (active) | 30.2% | –
21 | NC(=S)Nc1cccc(NC(N)=S)c1 | 101% | 9.26% (active) | 84.3% | 89.7% | 104% | 90.9% | 90.2% | 100% | 98.1% | –
22 | COc1ccc(/C=C/c2nc3ccccc3c(=O)n2CC(=O)Nc2ccc(Cl)cc2)cc1 | 65.9% | 66.6% | 76.3% | 48.8% | 48.5% | 61.4% | 53% | -13% (active) | 92.3% | –
23 | C=C1CCC2C3(C)COC(c4ccccc4)OC3CCC2(C)C1CC(NCc1ccccc1)C1=CCOC1=O (stereo not given) | 98.7% | 58.8% | 92.4% | 71.5% | 78.5% | 82.4% | 72% | 89.2% | 71.7% | –
24 | CC12CC[C@@H]3[C@]4(C)COC(c5cn[nH]c5-c5ccc(Br)cc5)O[C@@H]4CC[C@@]3(C)[C@@H]1CC(C1=CCOC1=O)O2 (stereo not given in full) | 69.5% | 19.4% | 70.2% | 66% | 37% | 50.1% | 48.7% | 69.9% | 55.2% | –
25 | O=C(COc1ccc(NC(=O)Nc2ccc(Cl)cc2)cc1)N/N=C/c1ccccc1 | -23.9% (active) | -15.2% (active) | -90.8% (active) | -87.9% (active) | -85.2% (active) | -55.2% (active) | -96.6% (active) | -95.3% (active) | -36.6% (active) | –
26 | CC1(C)CC[C@]2(C(=O)Nc3ccc(Br)cc3)CC[C@]3(C)C(=CCC4[C@@]5(C)C[C@@H](O)[C@H](O)[C@@](C)(CO)C5CC[C@]43C)C2C1 (stereo not given in full) | 21.5% | 5.08% (active) | 33.2% | -43.3% (active) | -64.5% (active) | 43.8% | -13.3% (active) | -5.36% (active) | 11.1% | –
27 | S=c1c2ccccc2nc2n1CCc1c-2[nH]c2ccccc12 | 68.1% | 57.8% | 54.2% | 40.8% | 28.7% | 57.7% | 63.4% | 43.4% | 66.1% | 70.1%
28 | O=C(/C=C/Nc1ccc2oc(=O)ccc2c1)c1cc2cc(Br)ccc2oc1=O | 122% | 110% | 95.2% | 94.1% | 121% | 107% | 102% | 97.4% | 91.2% | –
